Results published in paper PMC13494018.

B1: design_604_3e0b3014-b333-46f1-8adc-d7f0bf8048fa_171_dldesign_0_cycle1_af2pred (protein)
chain: QEALKKELEKAAAKVKELAEYIEKNAEKLTAEEAEKIAEELRKLAKKLREIGEKLDAETRKEAQKAVDLAYEAAALAKSIAARKK
B2: design_604_3e0b3014-b333-46f1-8adc-d7f0bf8048fa_941_dldesign_0_cycle1_af2pred (protein)
chain: SLLDEAVALLAAANPALAPEFEKLARELQGYLDLAKDYPEIAPVMLKRATRVGEELVAVAAEAGPEVAEVATAAVEEVLAAIK
B3: design_604_3e0b3014-b333-46f1-8adc-d7f0bf8048fa_1013_dldesign_0_cycle1_af2pred (protein)
chain: SLEEILKEVKAENERLTARIEAAYERGLAAIAAGDLKAASAAAGEIAEARAEAALINTRYGNVAKEVEDKARELLREVRAAGKA
B4: design_604_3e0b3014-b333-46f1-8adc-d7f0bf8048fa_672_dldesign_0_cycle1_af2pred (protein)
chain: ALEKATEAAKKAGEAVAKALGEEGKPVAEEAIEKIADPSTWKDGFSLFLRYAYYAGEEVYKKVDELLDEVLELLS
B5: design_604_3e0b3014-b333-46f1-8adc-d7f0bf8048fa_1117_dldesign_0_cycle1_af2pred (protein)
chain: MEGIETSDLLSKAIKTGKEAYKELKEVGTEEEAEKFKEEMVKKLFEAADADIEESKKLLKELLKEAEEKLEEAKKRKA
B6: design_604_3e0b3014-b333-46f1-8adc-d7f0bf8048fa_762_dldesign_0_cycle1_af2pred (protein)
chain: SKKVYELYAEAKLEQIKRAKELAPKGDPKLAAERAEKLAKEAKEAAKKAGEEGEKIAKEAEKEAEALKKEV
B7: design_603_0b98da89-d791-4423-9b2d-fd1b7292da18_2271_dldesign_0_cycle1_af2pred (protein)
chain: MTPEEKKAAEAEKIAAAADAAIKAAEKAIASGTKAEIATEAARLESVAMAAKALGTAPDIAERAEAAAEKAWQAAVEKLE
B8: design_603_0b98da89-d791-4423-9b2d-fd1b7292da18_2381_dldesign_0_cycle1_af2pred (protein)
chain: AAAAAEEAATAAAAALGKAVAAQVLAAADDPEKRGALVAEAQAIADKLSPAQRAAMAAAMHEAHEKIAEKKSEKAR
B9: design_604_3e0b3014-b333-46f1-8adc-d7f0bf8048fa_423_dldesign_0_cycle1_af2pred (protein)
chain: AKEKALKEALKEFDKAQEYGFDYVAEAKKNPEVYEEAYEERKKAIKEAKELYKEATTEEKAKELLELAKKEAEKFKEKAKEL
B10: design_604_3e0b3014-b333-46f1-8adc-d7f0bf8048fa_148_dldesign_0_cycle1_af2pred (protein)
chain: MKEASEEMAKAYEALAELRLLAKKIPEFKEDAEKAEKKLKEAVKADPETALKLAKETKEEVEKAIEKAKKKL
B11: design_604_3e0b3014-b333-46f1-8adc-d7f0bf8048fa_739_dldesign_0_cycle1_af2pred (protein)
chain: KEEILKEAKKLKEEAVKKAKEGNAEEGRKARKEFLEEMKKMAEKGDKKEISKITHEALEKIAEAIQEAKEKARKEEEEKK
B12: design_604_3e0b3014-b333-46f1-8adc-d7f0bf8048fa_503_dldesign_0_cycle1_af2pred (protein)
chain: SAALVDARVAAADALYDAAIAAGYESLAGKIATAFIRGAATGVEAALERASAVAPEELKPVVAAEAAKVAAVA
B13: design_603_0b98da89-d791-4423-9b2d-fd1b7292da18_2259_dldesign_0_cycle1_af2pred (protein)
chain: GAAALAAGKAALKEAKDTAAKANEAMGGGLQPVFDSAMKTVEAKKGDPAAYLKAATAFKTTFSRILKLAS
B14: design_604_3e0b3014-b333-46f1-8adc-d7f0bf8048fa_962_dldesign_0_cycle1_af2pred (protein)
chain: HHKKEKAKKVAELLEKARELAEKEGPEAAKPLIVEARSLAFEVDSELGRKIAKAGLLILKDLEKGLKILKEVQEEFKKIA
B15: design_604_3e0b3014-b333-46f1-8adc-d7f0bf8048fa_1084_dldesign_0_cycle1_af2pred (protein)
chain: SPAAAAAAVQYAAFDAIAAATDAATVKAIADAAVAALAAAAAADPAHAEQYAKAAAAIKSFADAAIKALK
B16: design_604_3e0b3014-b333-46f1-8adc-d7f0bf8048fa_1004_dldesign_0_cycle1_af2pred (protein)
chain: AAAEAARKAEVAKKSKELAKQIAENASDEEKRKALLAEMRALAEAGTPEEAAIVVEEVHKGYEEAAEKLVEERR
B17: design_604_3e0b3014-b333-46f1-8adc-d7f0bf8048fa_936_dldesign_0_cycle1_af2pred (protein)
chain: MEEAKEKAKEQIKKLKEAAEKAVKVYKEIGKEEEAKKIKEEAKKAEKEAEKLLEKDPYEGAQLAQEALAEAKAELSRAEKELKK
B18: design_604_3e0b3014-b333-46f1-8adc-d7f0bf8048fa_498_dldesign_0_cycle1_af2pred (protein)
chain: MLEFLEKVEEKADKKIEEALAKEDPVKALEEEKKKMEAELKAKSEAAKGDPGLHKLYLTAARLAKNQFDVEIKKAKEELE
B19: design_604_3e0b3014-b333-46f1-8adc-d7f0bf8048fa_841_dldesign_0_cycle1_af2pred (protein)
chain: AELEKAIKEANALRDKALDNVGNPEEAQKYIDELKEKAKKAAELGGPEVAKEAEKMIKALEDTLEKAKKILE
B20: design_604_3e0b3014-b333-46f1-8adc-d7f0bf8048fa_188_dldesign_0_cycle1_af2pred (protein)
chain: GALEEIKKLGKKAKEAAKNGDSSEAIREFAKLAKAAGKALTPEFAKKASEKLYEVVDTLAKDEEEGKKLLEKKVEEIVKEAKKYLE
B21: design_604_3e0b3014-b333-46f1-8adc-d7f0bf8048fa_950_dldesign_0_cycle1_af2pred (protein)
chain: AEEALKKAEEYAAKGDEYAAKGEAYEKSGDKLEEAAKYYAKAASYYLLAANAYLAAGNEEKAKEAEAKAEEAAEKATEAYQKASA
B22: design_604_3e0b3014-b333-46f1-8adc-d7f0bf8048fa_596_dldesign_0_cycle1_af2pred (protein)
chain: DAKKEIQELTDEAIKKIEEYAKKAKDPKNYEKAIKEAVDTVHEAQQKLAEIGKKYGPEAEKYAKEQRKKVIDAGKKYIEEAKKAQA
B23: design_604_3e0b3014-b333-46f1-8adc-d7f0bf8048fa_253_dldesign_0_cycle1_af2pred (protein)
chain: SETTEKLKKELEAAKKEGKEALAKAEAAGDAEAAKKAGSDAAGKLYEIAAEADSAGDKETAKEARKAAKEIREAAKKAIAAAKAKAAA
B24: design_604_3e0b3014-b333-46f1-8adc-d7f0bf8048fa_75_dldesign_0_cycle1_af2pred (protein)
chain: SAEAEEAEKKALLEFSEAAAELRGLATLGKNKGNAKELAEKGFKAIEEGKKALEAATKTEEKKEIATRYAKELKELKEKLEKALS
B25: design_604_3e0b3014-b333-46f1-8adc-d7f0bf8048fa_1128_dldesign_0_cycle1_af2pred (protein)
chain: MAEKEAQLKKIEEEKKKVSEKFFEAFELASSKELASEISKKSKEANELFKKGREDPSIADKTMEEAKKIAEEALEKAKKEKEA
B26: design_604_3e0b3014-b333-46f1-8adc-d7f0bf8048fa_1074_dldesign_0_cycle1_af2pred (protein)
chain: DPAEERVEKARKEMEKAVEKYAEKGKKENLNLAYAEAIREISRIAKELVKEIGEEVRERALKIKEEQLKKLEKLEKEA
B27: design_604_3e0b3014-b333-46f1-8adc-d7f0bf8048fa_1186_dldesign_0_cycle1_af2pred (protein)
chain: SMSKELAEKIRKAIREIREAAERAIAEARRLVEEGRVEEGLAVLEEAEKEFRELAKKWEGYAASGVAENGAAALRAVREEIE
B28: design_604_3e0b3014-b333-46f1-8adc-d7f0bf8048fa_12_dldesign_0_cycle1_af2pred (protein)
chain: MNLEEAKNLLEAAKELVEEAKELLKEGKYKQALAFAKTAYEIAEKVAKEVPELAKEAEKIKKEAKEVIEEAKKAL
B29: design_604_3e0b3014-b333-46f1-8adc-d7f0bf8048fa_1067_dldesign_0_cycle1_af2pred (protein)
chain: SEIEKGEALLKEDPEWAKAASDALGKIAEDPEEGEKYAKEVIEKVLKEDPEKGPLMAKAIEERSEKLKKRVEEALERAK
B30: design_603_0b98da89-d791-4423-9b2d-fd1b7292da18_2191_dldesign_0_cycle1_af2pred (protein)
chain: MEEAKKKAEELIKRAKEHVEKARKIAKEGGSTMEAMLHILEAEADAREALKIGEKYPELKEMAEEAKEYVKKTRKEIKAILKA
B31: design_603_0b98da89-d791-4423-9b2d-fd1b7292da18_2319_dldesign_0_cycle1_af2pred (protein)
chain: AETWLDALDDAAKDHPSFAYAFATSIAKRAEEKIKELTEKAKENASNPELKKKLLEKAEEYKKVLEKAKEVAEKALKEYLA
B32: design_604_3e0b3014-b333-46f1-8adc-d7f0bf8048fa_1191_dldesign_0_cycle1_af2pred (protein)
chain: EEKKKEIEELKKKVSKAQLELTDLAAKQDISKKDLEEKVQEAIRKAAKLGKIADEAVAKGEEYYPEAKKALEEALKVLEEAKKAVEEA
B33: design_604_3e0b3014-b333-46f1-8adc-d7f0bf8048fa_145_dldesign_0_cycle1_af2pred (protein)
chain: IKQLEQLLEMAEEEAKKDPVTGIALARATINRADRLAASGTPEEAKKANEIKEKAEKVKKEAEAKLAAAEAAAKA
B34: design_603_0b98da89-d791-4423-9b2d-fd1b7292da18_2382_dldesign_0_cycle1_af2pred (protein)
chain: ALAAAKEKAKAIEEKLSQAIFDGADKGPEVVFKAAEEAEKEVEEMKKADPKAKEEVKRAKEAVKKAKAVGKSMKEAEENAKKGA
B35: design_604_3e0b3014-b333-46f1-8adc-d7f0bf8048fa_818_dldesign_0_cycle1_af2pred (protein)
chain: EEVEKKSEEVKKLLEEGAKTTTIDAQLAASEAVELAEELMKKDPEKGLKVAEVVLKEAEKLLKANPGVGELTIKRAEKVIKRAKE
B36: design_604_3e0b3014-b333-46f1-8adc-d7f0bf8048fa_694_dldesign_0_cycle1_af2pred (protein)
chain: SVEEKLKEAEKVFKEVEERAKKVEAKDPEEGKKLREELAKARELAESDPSKAPEAAQQARIALTEAEWEVRKKEK
B37: design_604_3e0b3014-b333-46f1-8adc-d7f0bf8048fa_844_dldesign_0_cycle1_af2pred (protein)
chain: EEEKLKEAEKHLEKMIEILKEAAKKGYAKEEVELVKGDEETRKKGVYNAMGNVITGEGKEGVETARKISRYAKKSEELRKA
B38: design_603_0b98da89-d791-4423-9b2d-fd1b7292da18_2465_dldesign_0_cycle1_af2pred (protein)
chain: ASEKAKAFSEAQRLLVRAGKLAAADPKTAPVAELVQKAIFALGDNLEEGLKLAEEAAELAKKIGDEETAKLVKEAAEKIKEVI

target: VTCN1, Q7Z7D3
Sequence (Q7Z7D3 whole entry): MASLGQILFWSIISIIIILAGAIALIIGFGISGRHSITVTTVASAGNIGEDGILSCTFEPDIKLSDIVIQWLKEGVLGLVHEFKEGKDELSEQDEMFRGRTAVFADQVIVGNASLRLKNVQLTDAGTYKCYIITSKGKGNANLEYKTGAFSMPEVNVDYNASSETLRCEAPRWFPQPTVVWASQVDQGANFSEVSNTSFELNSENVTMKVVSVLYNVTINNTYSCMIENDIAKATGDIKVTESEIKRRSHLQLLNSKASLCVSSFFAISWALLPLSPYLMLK

Row | Binder | binding in a display sort
1 | B1 | not found (inactive)
2 | B2 | not found (inactive)
3 | B3 | not found (inactive)
4 | B4 | not found (inactive)
5 | B5 | not found (inactive)
6 | B6 | not found (inactive)
7 | B7 | not found (inactive)
8 | B8 | not found (inactive)
9 | B9 | not found (inactive)
10 | B10 | not found (inactive)
11 | B11 | not found (inactive)
12 | B12 | not found (inactive)
13 | B13 | not found (inactive)
14 | B14 | not found (inactive)
15 | B15 | not found (inactive)
16 | B16 | not found (inactive)
17 | B17 | not found (inactive)
18 | B18 | not found (inactive)
19 | B19 | not found (inactive)

Row | Binder | binding in a display sort
20 | B20 | not found (inactive)
21 | B21 | not found (inactive)
22 | B22 | not found (inactive)
23 | B23 | not found (inactive)
24 | B24 | not found (inactive)
25 | B25 | not found (inactive)
26 | B26 | not found (inactive)
27 | B27 | not found (inactive)
28 | B28 | not found (inactive)
29 | B29 | not found (inactive)
30 | B30 | not found (inactive)
31 | B31 | not found (inactive)
32 | B32 | not found (inactive)
33 | B33 | not found (inactive)
34 | B34 | not found (inactive)
35 | B35 | not found (inactive)
36 | B36 | not found (inactive)
37 | B37 | not found (inactive)
38 | B38 | not found (inactive)
